An excerpt weighted towards active compounds, which were near 3.5% of everything screened.
mHTT-CaM PPI inh: inhibitors of human mutant huntingtin-calmodulin interaction; AlphaScreen His-mHTT/GST-CaM binding, luminescence; inhibition, % at 15 µM; 190,000 compounds, 3.6% hits;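 further: 0% = both proteins with DMSO and 100% = one protein alone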
Target sequence (P42858 whole entry, looked up, stated change not applied): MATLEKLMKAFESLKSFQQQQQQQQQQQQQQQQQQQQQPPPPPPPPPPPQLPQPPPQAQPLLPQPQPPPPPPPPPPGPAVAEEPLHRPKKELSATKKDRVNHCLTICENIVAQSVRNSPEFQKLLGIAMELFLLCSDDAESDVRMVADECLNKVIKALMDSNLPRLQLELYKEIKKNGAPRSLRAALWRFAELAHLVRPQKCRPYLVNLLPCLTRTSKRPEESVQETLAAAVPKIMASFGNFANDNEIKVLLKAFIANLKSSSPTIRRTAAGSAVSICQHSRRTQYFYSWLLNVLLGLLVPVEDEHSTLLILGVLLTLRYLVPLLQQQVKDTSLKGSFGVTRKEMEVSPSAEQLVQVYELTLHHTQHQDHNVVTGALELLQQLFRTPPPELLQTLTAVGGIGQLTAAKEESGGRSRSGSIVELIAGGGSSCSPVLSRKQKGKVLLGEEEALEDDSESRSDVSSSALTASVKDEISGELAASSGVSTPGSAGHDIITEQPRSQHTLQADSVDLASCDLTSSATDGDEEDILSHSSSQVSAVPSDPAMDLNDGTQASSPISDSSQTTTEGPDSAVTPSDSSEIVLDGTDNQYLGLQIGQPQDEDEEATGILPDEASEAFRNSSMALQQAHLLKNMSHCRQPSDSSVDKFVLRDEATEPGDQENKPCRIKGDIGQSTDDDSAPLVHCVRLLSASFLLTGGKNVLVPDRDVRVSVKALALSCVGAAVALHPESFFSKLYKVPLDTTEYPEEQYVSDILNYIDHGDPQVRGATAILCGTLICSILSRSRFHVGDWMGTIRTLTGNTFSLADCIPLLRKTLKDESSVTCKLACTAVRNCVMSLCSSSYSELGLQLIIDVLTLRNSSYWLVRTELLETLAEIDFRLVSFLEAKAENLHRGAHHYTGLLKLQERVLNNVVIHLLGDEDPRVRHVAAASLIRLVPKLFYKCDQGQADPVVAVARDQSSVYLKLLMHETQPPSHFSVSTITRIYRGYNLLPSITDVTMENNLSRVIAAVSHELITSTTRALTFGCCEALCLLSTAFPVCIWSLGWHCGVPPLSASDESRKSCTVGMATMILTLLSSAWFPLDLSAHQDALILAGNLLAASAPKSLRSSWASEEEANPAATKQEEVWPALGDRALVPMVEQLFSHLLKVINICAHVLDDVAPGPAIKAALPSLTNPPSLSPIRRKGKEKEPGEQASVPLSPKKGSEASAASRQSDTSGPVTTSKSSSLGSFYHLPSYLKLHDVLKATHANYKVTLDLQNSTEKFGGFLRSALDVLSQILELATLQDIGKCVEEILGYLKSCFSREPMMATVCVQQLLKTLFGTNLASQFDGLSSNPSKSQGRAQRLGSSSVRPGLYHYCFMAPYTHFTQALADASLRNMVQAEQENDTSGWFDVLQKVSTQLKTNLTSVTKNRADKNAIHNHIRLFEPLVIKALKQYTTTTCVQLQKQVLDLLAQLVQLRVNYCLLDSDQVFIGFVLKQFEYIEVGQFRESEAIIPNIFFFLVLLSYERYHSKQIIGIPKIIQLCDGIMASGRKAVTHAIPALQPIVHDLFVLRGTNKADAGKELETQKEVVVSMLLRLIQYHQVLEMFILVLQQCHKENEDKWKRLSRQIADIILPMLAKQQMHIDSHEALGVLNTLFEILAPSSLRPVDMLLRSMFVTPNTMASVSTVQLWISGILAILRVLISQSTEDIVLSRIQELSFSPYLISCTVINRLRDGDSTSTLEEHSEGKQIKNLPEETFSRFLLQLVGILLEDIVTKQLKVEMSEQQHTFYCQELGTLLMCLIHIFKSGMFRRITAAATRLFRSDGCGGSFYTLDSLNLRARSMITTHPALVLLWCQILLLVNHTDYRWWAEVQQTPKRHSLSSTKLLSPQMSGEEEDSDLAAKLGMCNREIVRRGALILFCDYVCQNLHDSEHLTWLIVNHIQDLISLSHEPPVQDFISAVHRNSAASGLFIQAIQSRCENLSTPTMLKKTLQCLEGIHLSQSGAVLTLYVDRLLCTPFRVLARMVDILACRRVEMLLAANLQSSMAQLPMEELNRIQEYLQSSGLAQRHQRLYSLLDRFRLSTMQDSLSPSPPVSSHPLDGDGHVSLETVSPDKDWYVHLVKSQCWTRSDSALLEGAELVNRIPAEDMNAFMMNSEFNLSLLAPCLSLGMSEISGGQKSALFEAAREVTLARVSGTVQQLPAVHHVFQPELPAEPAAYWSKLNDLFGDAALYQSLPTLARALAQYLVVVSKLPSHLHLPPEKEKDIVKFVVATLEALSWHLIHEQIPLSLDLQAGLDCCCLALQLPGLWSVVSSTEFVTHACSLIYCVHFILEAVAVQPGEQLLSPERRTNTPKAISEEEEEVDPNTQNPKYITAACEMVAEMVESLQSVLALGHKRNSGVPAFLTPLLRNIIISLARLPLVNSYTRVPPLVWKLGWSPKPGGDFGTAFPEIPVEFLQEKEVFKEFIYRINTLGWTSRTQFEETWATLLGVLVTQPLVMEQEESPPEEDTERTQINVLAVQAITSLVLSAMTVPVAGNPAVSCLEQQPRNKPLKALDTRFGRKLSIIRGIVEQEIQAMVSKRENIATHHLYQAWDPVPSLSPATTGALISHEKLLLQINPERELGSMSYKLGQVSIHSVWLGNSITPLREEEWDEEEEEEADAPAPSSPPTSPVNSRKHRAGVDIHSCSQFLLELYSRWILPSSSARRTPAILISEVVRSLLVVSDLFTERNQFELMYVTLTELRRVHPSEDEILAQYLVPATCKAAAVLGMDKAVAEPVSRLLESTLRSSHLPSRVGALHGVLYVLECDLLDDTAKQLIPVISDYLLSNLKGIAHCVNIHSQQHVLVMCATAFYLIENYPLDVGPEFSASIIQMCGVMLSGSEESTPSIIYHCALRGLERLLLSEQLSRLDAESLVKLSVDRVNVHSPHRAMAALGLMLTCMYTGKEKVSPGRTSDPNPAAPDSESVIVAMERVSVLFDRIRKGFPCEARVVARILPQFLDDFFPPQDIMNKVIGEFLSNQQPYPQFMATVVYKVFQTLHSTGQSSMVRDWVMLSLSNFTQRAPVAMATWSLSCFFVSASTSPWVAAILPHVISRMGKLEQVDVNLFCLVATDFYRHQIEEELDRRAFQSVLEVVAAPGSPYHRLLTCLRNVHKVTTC
Pf apPOL block: Pf-apPOL DNA polymerase inhibition. Recombinant Pf-apPOL, molecular beacon fluorescence, 1.5 h. inhibition, % at 10 µM. 210,000 compounds, 0.25% hits
Active calls of the source: *; i = inactive; . = no result shown; + = active, no number. No stated cut-off is given here; in the data, active means inhibition above about 50%; inactive means the rest.

SMILES	mHTT-CaM PPI inh	Pf apPOL block
COc1ccc(NC(=O)N2CCCC2c2ccccc2F)cc1OC (stereo not drawn)	0	-7
CCOC(=O)N1CCN(C(=O)CCc2csc(NC(=O)c3ccc(F)cc3)n2)CC1	-15	-8
CCCc1nc2cccnc2n1C1CCN(C(=O)Nc2ccccc2F)C1 (stereo not drawn)	0	-6
O=C(CC1CCN(S(=O)(=O)c2ccc(Cl)s2)CC1)NCCc1ccco1	32	4
Cc1cccnc1NS(=O)(=O)c1ccc2[nH]c3c(c2c1)CCCC3	12	-6
COc1ccc(-c2nn(C)c(=O)c3ccccc23)cc1NC(=O)c1ccccc1Cl	3	-4
COc1cccc(C2CC(c3ccc(Cl)cc3)=NC3(CCN(C(C)=O)CC3)N2)c1O (stereo not drawn)	58*	-2
Cc1c(C2=N/C(=C/c3ccco3)C(=O)O2)cccc1[N+](=O)[O-]	4	-4
COc1ccc(-c2ccc(CN3C(C(C)C)C(=O)N(Cc4cn(CCC5OCCCO5)nn4)CCS3(=O)=O)cc2)cc1OC (stereo not drawn)	44	5
O=C(Nc1cccc2cccnc12)C(=O)Nc1cccc2cccnc12	-2	2
CCS(=O)(=O)Nc1cc(Cl)ccc1OC	4	-3
N#Cc1c(N)sc2c1CCCC2	4	-2
O=C(NCc1ccccn1)c1nc(-c2ccc(Cl)cc2)n2c1CCCCC2	54*	-1
COc1ccc(OC)c(S(=O)(=O)NCCC2CCN(C(=O)c3ccc(C)cc3)CC2)c1	63*	-6
Cc1cc(OCC(=O)NCc2ccc(Cl)cc2)nc(N2CCCCC2)n1	-6	-4
CC1CCN(Cc2nc(-c3ccc(N4CCCCCC4)nc3)no2)CC1	-1	-2
Cc1ccc(-n2nc3c(c2NC(=O)/C=C/c2ccccc2)CSC3)c(C)c1	41	-9
COc1ccc(C2CCCN2C(=O)Cc2cccc(OC)c2)cc1 (stereo not drawn)	6	-6
O=C1OC(c2cccc(Br)c2)=N/C1=C\c1ccccc1I	-3	-4
O=C(NCc1ccc2c(c1)OCO2)C1CCN(c2cccc(Br)c2)C1=O (stereo not drawn)	-4	-4
CSc1nc2ccccc2n1CC(=O)Nc1ccc(F)cc1	-1	-1
O=c1[nH]c2ccc(S(=O)(=O)Nc3ccccc3Br)cc2[nH]c1=O	-2	-1
O=C(Nc1c2c(nn1-c1ccc([N+](=O)[O-])cc1)CSC2)c1ccccc1[N+](=O)[O-]	12	-3
O=C(c1cc(F)ccc1F)N1CCC(n2nc(-c3ccsc3)ccc2=O)CC1	98*	0
O=C(CSc1nc2ccc([N+](=O)[O-])cc2[nH]1)Nc1ccccc1Br	10	-1
SMILES	mHTT-CaM PPI inh	Pf apPOL block
CCn1ccc2oc(C)c(C(=O)NCc3ccccc3Br)c2c1=O	-11	-5
O=C(Nc1ccc(F)cc1)N1CCn2cccc2C1Cc1ccccc1 (stereo not drawn)	69*	-8
O=S(=O)(NC1CCN(Cc2ccccc2)CC1)c1ccc2nc(-c3ccccc3)[nH]c2c1	87*	-12
Cc1ccc2c(c1C)-n1cccc1C1(CCN(C(=O)Cc3ccccc3Cl)CC1)N2	56*	-9
O=C1CCCC(=O)N1c1ccc(N2CCCC(CO)C2)c([N+](=O)[O-])c1 (stereo not drawn)	2	-10
COc1ccc(Cl)cc1NC(=O)N1CCn2cccc2C1Cc1ccccc1 (stereo not drawn)	62*	-2
CCC(=O)Nc1nc(C)c(-c2csc(Nc3ccccc3OC)n2)s1	41	28
O=C(Nc1cccn2c(C3CCC3)nnc12)c1ccccn1	61*	-8
Cc1ccc(C(Nc2ccccn2)c2ccc3ccc(C)nc3c2O)cc1 (stereo not drawn)	72*	-12
Cc1ccc(-c2nc(C(=O)NCc3ccccc3Cl)cs2)n1C	59*	0
CCNC(=O)C1CCN(c2nc3ccc(-c4ccccc4F)nc3s2)CC1	-1	2
N#Cc1c(-c2ccc(Nc3ccccc3)cc2)nn(-c2ccccc2)c1N	53*	2
Cn1c(N2CCCC(C(=O)N3CCN(c4ccccc4)CC3)C2)cc(=O)n(C)c1=O (stereo not drawn)	-4	-4
CC1C(=O)N2CCCc3cc(NC(=O)C(=O)NCCc4c[nH]c5ccccc45)cc1c32 (stereo not drawn)	76*	-8
COCCCNC(=O)N1CCC2(CC1)Nc1cc(F)ccc1-n1cccc12	62*	6
O=[N+]([O-])c1ccc(O)c(C=Nc2cccc3ncccc23)c1	26	-2
Cc1ncc2c(n1)CCN(C(=O)c1ccccc1C(F)(F)F)C2	-4	-1
CC(=NOC(=O)Nc1ccc(Cl)cc1)c1ccc2c(c1)CCO2	.	-2
CC1=CC(=O)C=C/C1=N\OC1=C(O/N=C2\C=CC(=O)C=C2C)C(=O)c2ccccc2C1=O	+	6
CCCn1c(=N)c(C(=O)NCCc2ccccc2)cc2c(=O)n3ccccc3nc21	-1	-9
O=C(CSc1ccc2nnc(-c3ccccn3)n2n1)NCc1ccc2c(c1)OCO2	24	5
CC(=O)N(C1=C(Nc2ccccc2)C(=O)c2ccccc2C1=O)c1ccccc1	55*	-3
CN(CC(=O)Nc1ccc(Cl)cc1)S(=O)(=O)c1ccc(Br)s1	-5	-8
COc1ccccc1Nc1nc(-c2sc(C)nc2C)cs1	-6	5
COc1cc(Br)c(/C=C(\C#N)c2ccccc2)cc1OC	-32	5
SMILES	mHTT-CaM PPI inh	Pf apPOL block
CCC(=O)Nc1cccc(NC(=O)c2ccc([N+](=O)[O-])cc2)c1	-5	0
CC(=O)NC1CCCc2c1[nH]c1ccc(C)cc21 (stereo not drawn)	5	99*
Cc1c(C)n(CC(O)CNCCCO)c2ccccc12 (stereo not drawn)	15	3
COc1ccc(C=Nc2ccc(C(N)=O)cc2)cc1O	-4	-1
COc1ccc(CN2CCc3nc(N4CCN(c5ncccn5)CC4)ncc3C2)c(OC)c1	100*	-1
CCOc1ccccc1C1Nc2ccccc2NC2=C1C(=O)CC(c1ccccc1Cl)C2 (stereo not drawn)	39	-3
O=c1/c(=C/c2ccc(I)o2)sc2nc3ccccc3n12	3	4
COc1cc(OC)c(CNc2ccc3c(c2)OCO3)cc1Br	100*	-7
Cc1ncc(CO)c2cc(C(=O)Nc3cccc(F)c3)c(=O)oc12	3	0
Cc1ccc(O)c(-c2cc(C(F)(F)C(F)F)no2)c1	-19	4
O=C(c1cccnc1N1CCNC(c2ccccc2)C1)N1CCC(Cc2ccccc2)CC1 (stereo not drawn)	73*	12
CC(=O)Nc1ccc2c(c1)C1C=CCC1C(c1ccccc1F)N2 (stereo not drawn)	73*	-1
O=C(Cn1ccc2ccc(N3CCCCC3)nc21)NC1CCCC1	4	2
CC(=O)c1cccc(NC(=O)c2cc(F)c(F)cc2Cl)c1	-5	-7
COc1ccc(Cl)cc1CN1CCN(c2ccc(N3C(=O)COCC3=O)cc2[N+](=O)[O-])CC1	79*	-8
CC1CNC(C)(C)C(=O)C1 (stereo not drawn)	-2	.
Fc1ccc(C2Nc3c(Cl)cccc3C3C=CCC32)cc1 (stereo not drawn)	37	0
